Each structure is given as a SMILES string. Several values for one entry are separate records, joined by “and”; a condition that tells them apart may be missing. Equal entries are not always repeated. Inconclusive results are not listed. Some compounds were tested as several samples or in several runs, with calls that do not always agree. Activity calls are given as the source filed them. Unless noted, calls come from the whole dose curve.

This is an account of results in PubChem BioAssay (Tox21).

Assay [1] in a line: Nuclear factor erythroid 2-related factor 2/antioxidant responsive element (Nrf2/ARE) small molecule agonists: qHTS cell viability counter screen in human keratinocytes (AID 1919968; active = well fitted curve in the direction sought with a large enough effect in the repeat runs; an effect the other way counts as inactive or inconclusive; note: nearly all actives have a fitted effect of over 55% in size; note: potency is the fitted concentration of half-maximal effect). Summed up:
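In human HaCaT keratinocytes stably expressing an ARE-driven luciferase, compound exposure lasted 23 h at 37 C under 5% CO2. Viable cells are quantified with a protease-based fluorogenic reagent (CellTiter-Fluor) read 1 h after addition.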
Background: qHTS replaces the single test concentration by a dilution series.

The nature of assay [2]: Nuclear factor erythroid 2-related factor 2/antioxidant responsive element (Nrf2/ARE) small molecule agonists: luciferase reporter gene qHTS assay in human keratinocytes (AID 1919969). Note: nearly all actives have a fitted effect of over 35% in size. Note: potency is the fitted concentration of half-maximal effect. In general terms: A reporter such as luciferase makes a cellular process visible.
Assay [3] has as its target Gonadotropin-releasing hormone receptor (Homo sapiens) (UniProt P30968). Put plainly: Human gonadotropin-releasing hormone receptor (GnRHR) small molecule agonists, calcium flux assay in GnRHR-HEK293 cells (AID 1920063). Note: nearly all actives have a fitted effect of over 35% in size. Summed up: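 Intracellular calcium rise is the read-out: engineered human GnRHR HEK293 cells, dye-loaded, are exposed to DMSO-dissolved compounds and fluorescence at Ex/Em 480/540 is tracked for 3 min.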
(Calcium assays in cells follow changes in intracellular calcium, usually with a dye or a luminescent sensor.)

Assay [4] addresses KiSS-1 receptor (Homo sapiens) (UniProt Q969F8). Put plainly: Human kisspeptin (KISS1R) small molecule agonists, calcium flux assay in KISS1R-HEK293 cells (AID 1920064; active = well fitted curve in the direction sought with a large enough effect in the repeat runs; an effect the other way counts as inactive or inconclusive). The method in brief:
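Concentration-response testing used 15 concentrations in triplicate on human KISS1R-expressing HEK293 cells. Calcium-dependent fluorescence (Ex/Em 480/540) was followed kinetically for 3 min after compound transfer.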

Assay [5] is described as follows: G protein-coupled receptor (GPCR) small molecule agonists, calcium flux assay: HEK293 wild type cell line counter screen (AID 1920065). The method in brief:
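Fluorescence intensity signals activation. After overnight (18 h) culture and a 1 h calcium dye load at 37 C, compounds are added by pin tool and the plate read at 480/540 nm for 3 min in 1 s steps.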

A short description of assay [6]: p53 small molecule agonists, cell-based qHTS assay with human liver microsomes (AID 1963577).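 Note: p53 response element beta-lactamase reporter cells with liver microsomes plus NADPH.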 Summed up: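 Reporter activation was measured by LiveBLAzer fluorescence intensity in p53RE-bla cells, which had been exposed to compounds for 16 h at 37 C alongside 0.5 mg/mL human liver microsomes and 0.5 mg/mL NADPH (final concentrations).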
Assay [7] can be described thus: p53 small molecule agonists, cell-based qHTS assay with rat liver microsomes (AID 1963578). Summed up: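 Compound in DMSO added to p53RE-bla cells 5 h post-plating; rat microsomes/NADPH 0.5 mg/mL final; 16 h, 37 C; LiveBLAzer 2 h RT.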
A short description of assay [8]: p53 small molecule agonists, cell-based qHTS assay with rat liver microsomes: qHTS cell viability counter screen (AID 1963580). Note: nearly all actives have a fitted effect of over 45% in size. Summed up: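 Cytotoxicity counter screen: intracellular ATP measured by CellTiter-Glo luminescence in the same wells as the beta-lactamase reporter read, on HCT-116 p53RE-bla cells exposed 16 h at 37 C to compounds with rat liver microsomes and NADPH, each 0.5 mg/mL final.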

A short description of assay [9]: p53 small molecule agonists, cell-based qHTS assay: qHTS cell viability counter screen (AID 1963581). Note: nearly all actives have a fitted effect of over 45% in size. Summed up: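 Luminescence from CellTiter-Glo, reflecting ATP content, serves as the cytotoxicity measure; it is taken after the 2 h reporter substrate step in HCT-116 p53RE-bla cells dosed for 16 h at 37 C.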
Assay [10] in a line: p53 small molecule agonists, cell-based qHTS assay (AID 1963582; active = well fitted activation curve with a large enough effect in the signal ratio in the repeat runs, not every such curve was filed as active; the % refers to the signal ratio). The method in brief:
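After plating, p53RE-bla cells sat 5 h in the incubator; compounds or DMSO vehicle were pinned in; a 16 h incubation at 37 C followed; FRET substrate was added and, 2 h later at RT, fluorescence was measured.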

In assay [11] the target is 5-hydroxytryptamine receptor 2A (Homo sapiens) (UniProt P28223). Put plainly: 5-hydroxytryptamine receptor 2A (HTR2A) small molecule antagonists, cell-based qHTS assay (AID 1963586). Note: nearly all actives have a fitted effect of over 45% in size. The method in brief: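 CHO cells stably expressing human HTR2A were plated for 18 h at 37 C, then loaded with calcium dye for 1 h. Compounds were preincubated 5 min at room temperature before DOI (4 nM solution) was added. Kinetic fluorescence was read for 3 min.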
5-hydroxytryptamine receptor 2A (Homo sapiens), sequence (P28223 whole entry, looked up): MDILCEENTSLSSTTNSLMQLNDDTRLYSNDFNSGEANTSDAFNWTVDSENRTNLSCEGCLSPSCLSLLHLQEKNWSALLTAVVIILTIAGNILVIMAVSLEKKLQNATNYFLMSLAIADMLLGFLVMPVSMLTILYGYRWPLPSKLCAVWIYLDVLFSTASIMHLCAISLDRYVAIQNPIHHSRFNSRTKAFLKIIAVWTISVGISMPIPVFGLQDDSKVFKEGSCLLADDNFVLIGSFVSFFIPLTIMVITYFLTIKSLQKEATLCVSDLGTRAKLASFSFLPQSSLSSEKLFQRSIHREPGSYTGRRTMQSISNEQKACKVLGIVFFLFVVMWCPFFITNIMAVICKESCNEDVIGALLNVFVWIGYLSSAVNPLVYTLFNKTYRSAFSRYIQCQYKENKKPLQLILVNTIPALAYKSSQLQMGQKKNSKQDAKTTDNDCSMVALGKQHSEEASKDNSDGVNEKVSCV

Assay [12] shares this target. Put plainly: 5-hydroxytryptamine receptor 2A (HTR2A) small molecule agonists, cell-based qHTS assay (AID 1963587). Note: nearly all actives have a fitted effect of over 30% in size. Note: potency is the fitted concentration of half-maximal effect. The method in brief: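 CHO cells stably expressing human HTR2A, plated 18 h, loaded with calcium dye 1 h at 37 C. Agonist mode: compounds added and intracellular calcium fluorescence recorded kinetically for 2 min at 1 sec intervals.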
Assay [13] deals with Muscarinic acetylcholine receptor M1 (Homo sapiens) (UniProt P11229). Put plainly: Cholinergic receptor muscarinic 1 (CHRM1) small molecule antagonists, cell-based qHTS assay (AID 1963588). Note: nearly all actives have a fitted effect of over 40% in size. The method in brief: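 Compounds were tested at 15 concentrations in three independent runs. Dye-loaded CHRM1-CHO cells were exposed 5 min at room temperature before stimulation by acetylcholine added at 50nM. Intracellular calcium was read kinetically on FDSS for 3 min.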
Muscarinic acetylcholine receptor M1 (Homo sapiens), sequence (P11229 whole entry, looked up): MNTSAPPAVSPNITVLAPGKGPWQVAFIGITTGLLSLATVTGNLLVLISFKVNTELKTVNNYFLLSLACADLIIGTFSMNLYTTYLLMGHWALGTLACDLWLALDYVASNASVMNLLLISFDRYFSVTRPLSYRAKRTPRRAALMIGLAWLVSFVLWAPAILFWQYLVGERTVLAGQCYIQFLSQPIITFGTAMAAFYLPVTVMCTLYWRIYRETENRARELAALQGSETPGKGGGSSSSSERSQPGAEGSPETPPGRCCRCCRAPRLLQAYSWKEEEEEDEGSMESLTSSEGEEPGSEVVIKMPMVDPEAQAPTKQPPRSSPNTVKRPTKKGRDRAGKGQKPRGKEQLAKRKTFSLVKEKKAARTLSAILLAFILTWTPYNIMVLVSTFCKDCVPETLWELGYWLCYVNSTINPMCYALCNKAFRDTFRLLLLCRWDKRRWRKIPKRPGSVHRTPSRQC

Assay [14] shares this target. Put plainly: Cholinergic receptor muscarinic 1 (CHRM1) small molecule agonists, cell-based qHTS assay (AID 1963589). Note: nearly all actives have a fitted effect of over 35% in size. The method in brief:
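Fluorescent calcium dye reports M1 activation in stably transfected CHO cells. Compounds, 15 concentrations, added after 1 h dye loading at 37 C; kinetic reading at 1 sec intervals.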

Assay [15] in a line: cAMP Responsive Elements (CRE) small molecule agonists, cell-based qHTS assay (AID 1963590). The method in brief:
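Compound exposure lasted 3 h at 37 C/5% CO2 in CRE-bla HEK 293T cells grown in assay medium with 10% dialyzed FBS and 25 mM HEPES. Reporter signal came from LiveBLAzer B/G FRET substrate, 2 h, room temperature.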

Assay [16] in a line: cAMP Responsive Elements (CRE) small molecule antagonists, cell-based qHTS assay (AID 1963591; active = well fitted inhibition curve with a large enough effect in the signal ratio in the repeat runs, not every such curve was filed as active; the % refers to the signal ratio). The method in brief: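 Stimulation used NKH477 at a final 0.25 uM for 3 h in compound-treated CRE-bla HEK293T cells, seeded 18 h beforehand. Reporter activity was measured with LiveBLAzer B/G FRET substrate after 2 h at room temperature.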
In assay [17] the target is Beta-2 adrenergic receptor (Homo sapiens) (UniProt P07550). Briefly: Adrenergic beta2 receptor (ADRB2) small molecule antagonists, cell-based qHTS assay (AID 1963592). Note: series mostly up to about 92 µM; nearly all actives have a fitted effect of over 50% in size. Summed up: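 Assay format: CHO-ADRB2 cells, 18-20hr seeding at 37C/5% CO2, then compound plus 1nM isoproterenol agonist mix for 0.5hr RT. Homogeneous time-resolved fluorescence cAMP detection after 1hr, expressed as 665/615 nm ratio.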
Beta-2 adrenergic receptor (Homo sapiens), sequence (P07550 whole entry, looked up): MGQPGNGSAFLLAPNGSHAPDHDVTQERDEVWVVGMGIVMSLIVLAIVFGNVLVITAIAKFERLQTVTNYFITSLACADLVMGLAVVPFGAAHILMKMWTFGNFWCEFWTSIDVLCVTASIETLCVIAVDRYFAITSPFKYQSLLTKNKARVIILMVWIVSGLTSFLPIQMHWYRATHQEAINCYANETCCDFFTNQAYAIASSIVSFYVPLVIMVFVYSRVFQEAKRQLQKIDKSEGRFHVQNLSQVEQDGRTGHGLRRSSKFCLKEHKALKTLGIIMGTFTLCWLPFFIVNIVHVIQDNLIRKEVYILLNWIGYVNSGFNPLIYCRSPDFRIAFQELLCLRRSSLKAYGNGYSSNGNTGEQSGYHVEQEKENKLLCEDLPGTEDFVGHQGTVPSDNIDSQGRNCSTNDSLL

In assay [18] the target is D(2) dopamine receptor (Homo sapiens) (UniProt P14416). Briefly: Dopamine D2 receptor (DRD2) small molecule agonists, cell-based qHTS assay (AID 1963594). Note: nearly all actives have a fitted effect of over 35% in size. Summed up:
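HEK293 cells stably expressing human DRD2, pre-treated with PDE inhibitor Ro20-1724 (0.1 mM final) and compound 10 min at room temperature, then stimulated with NKH477 (200nM […]) for 30 min. cAMP read by HTRF (665/620 nm).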

Assay [19] has the same target. Put plainly: Dopamine D2 receptor (DRD2) small molecule antagonists, cell-based qHTS assay (AID 1963595; active = well fitted inhibition curve with a large enough effect in the signal ratio in the repeat runs, with a control signal flat; the % refers to the signal ratio). Summed up:
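HTRF cAMP read-out at 665 and 620 nm emission (340 nm excitation). Antagonist mode: compounds were tested against 12 nM quinpirole in DRD2-HEK293 cells, with 200 nM NKH477 raising cAMP and 0.1 mM Ro20-1724 blocking its breakdown.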

A short description of assay [20]: p53 small molecule agonists, cell-based qHTS assay with human liver microsomes: qHTS cell viability counter screen (AID 1963579). Note: nearly all actives have a fitted effect of over 45% in size. Note: potency is the fitted concentration of half-maximal effect. The method in brief:
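HLM-supplemented (0.5 mg/mL final) and NADPH-supplemented (0.5 mg/mL final) p53RE-bla cultures, 4,000 cells per well, were dosed with compounds in DMSO for 16 h at 37 C; luminescent ATP detection (CellTiter-Glo, 30 min, room temperature) quantified surviving cells.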

KiSS-1 receptor (Homo sapiens), sequence (Q969F8 whole entry, looked up): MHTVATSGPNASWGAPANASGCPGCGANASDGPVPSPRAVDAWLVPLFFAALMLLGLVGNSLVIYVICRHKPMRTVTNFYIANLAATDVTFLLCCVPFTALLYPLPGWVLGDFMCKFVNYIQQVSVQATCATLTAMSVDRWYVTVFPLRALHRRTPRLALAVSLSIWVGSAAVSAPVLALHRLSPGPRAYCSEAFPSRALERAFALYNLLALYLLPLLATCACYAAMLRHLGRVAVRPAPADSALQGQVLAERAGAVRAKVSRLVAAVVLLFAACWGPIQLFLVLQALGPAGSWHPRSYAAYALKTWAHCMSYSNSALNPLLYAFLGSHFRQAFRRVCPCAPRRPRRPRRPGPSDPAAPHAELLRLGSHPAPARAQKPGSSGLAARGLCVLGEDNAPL
Gonadotropin-releasing hormone receptor (Homo sapiens), sequence (P30968 whole entry, looked up): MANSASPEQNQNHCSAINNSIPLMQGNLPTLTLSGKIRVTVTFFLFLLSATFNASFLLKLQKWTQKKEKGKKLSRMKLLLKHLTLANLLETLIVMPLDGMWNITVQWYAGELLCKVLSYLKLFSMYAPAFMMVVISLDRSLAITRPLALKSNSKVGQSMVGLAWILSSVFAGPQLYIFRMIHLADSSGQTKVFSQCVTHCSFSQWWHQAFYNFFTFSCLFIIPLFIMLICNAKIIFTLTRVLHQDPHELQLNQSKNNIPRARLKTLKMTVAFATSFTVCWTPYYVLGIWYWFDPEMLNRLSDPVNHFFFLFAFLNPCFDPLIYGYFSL
D(2) dopamine receptor (Homo sapiens), sequence (P14416 whole entry, looked up): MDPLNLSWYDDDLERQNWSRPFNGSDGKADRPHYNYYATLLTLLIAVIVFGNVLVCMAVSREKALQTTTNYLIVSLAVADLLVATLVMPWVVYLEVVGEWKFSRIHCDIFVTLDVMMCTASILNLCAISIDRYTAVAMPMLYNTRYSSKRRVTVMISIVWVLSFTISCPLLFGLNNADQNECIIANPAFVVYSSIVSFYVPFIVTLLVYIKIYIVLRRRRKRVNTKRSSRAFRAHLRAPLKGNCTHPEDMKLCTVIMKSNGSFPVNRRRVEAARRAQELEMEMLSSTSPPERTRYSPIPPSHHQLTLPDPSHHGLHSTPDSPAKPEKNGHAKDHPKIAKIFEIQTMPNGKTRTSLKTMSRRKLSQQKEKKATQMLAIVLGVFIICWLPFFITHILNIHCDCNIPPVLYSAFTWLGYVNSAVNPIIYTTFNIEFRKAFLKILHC

For `CCCCN=C=O`, the Potency entry in assay [1], in assay [2], in assay [3], in assay [4], in assay [5] and in [6] was “inactive” each time. Further, the Potency result in assay [7], in assay [8], in [9], in [10], in [11] and in [12] was “inactive” each time. The Potency entry in assay [13], in assay [14], in assay [15], in assay [16], in [17] and in assay [18] was “inactive” in each case. Also, in [19], the Potency result was “inactive”.
With `CC(=[OH+])/C=C(/C)[O-].CC(=[OH+])/C=C(\C)[O-].CC(=[OH+])/C=C(\C)[O-].[Fe]`, the Potency entry in [1], in assay [2], in [3], in assay [4], in assay [5] and in [6] was “inactive” throughout. The Potency result in assay [7], in [20], in [9], in assay [10], in assay [11] and in assay [12] was “inactive” each time. For the same compound, the Potency result in assay [13], in [14], in assay [15], in assay [16], in assay [17] and in assay [18] was “inactive” each time. For the same compound, in assay [19], the Potency entry was “inactive”.
With `NCc1cccnc1`, the Potency entry in assay [1], in [2], in assay [3], in assay [4], in assay [5] and in assay [6] was “inactive” throughout. Moreover, the Potency result in [7], in assay [8], in assay [9], in [10], in assay [11] and in assay [12] was “inactive” each time. For the same compound, the Potency entry in assay [13], in [14], in assay [15], in [16], in [18] and in assay [19] was “inactive” each time.
In the case of `CN(C)C(=S)SSC(=S)N(C)C`, the Potency is 95.5 nM (active) and 137 nM (active) and 119 nM (active) in assay [1]; “inactive and 96.9 nM (active)” in [2]; “inactive and 27.5 µM (active)” in assay [12]. Further, the Potency entry in assay [3], in [4], in [5], in assay [6], in [7] and in assay [20] was “inactive” each time. Moreover, the Potency entry in [9], in [10], in assay [13], in [14], in [18] and in [19] was “inactive” throughout.
On to `CCOC(=O)Nc1cccc(OC(=O)Nc2ccccc2)c1`, for which the Potency entry in assay [1], in assay [2], in assay [3], in assay [4], in assay [5] and in assay [6] was “inactive” throughout. For the same compound, the Potency entry in assay [7], in assay [20], in assay [9], in assay [10], in assay [11] and in assay [13] was “inactive” in each case. Also, the Potency result in assay [14], in [15], in [16], in assay [17] and in [18] was “inactive” in each case.
As for `C=CCSSCC=C`, the Potency result in [1], in [2], in [3], in assay [4], in assay [5] and in assay [6] was “inactive” in each case. Further, the Potency entry in assay [7], in assay [8], in assay [9], in [10], in assay [11] and in assay [12] was “inactive” each time. Further, the Potency result in assay [13], in assay [14], in assay [15], in assay [16], in [17] and in assay [18] was “inactive” in each case. Moreover, the Potency result in assay [19] is “inactive”.
Turning to `CC(C)CC(C)(c1ccc(O)cc1)c1ccc(O)cc1`, the Potency in assay [1] is 27.4 µM (active) and 38.6 µM (active); in assay [20], “inactive and 36.3 µM (active)”. Further, the Potency result in assay [2], in [3], in assay [4], in assay [5], in assay [6] and in [7] was “inactive” in each case. The Potency entry in assay [9], in [10], in assay [12], in [13], in [14] and in [17] was “inactive” each time. The Potency entry in assay [18] is “inactive”.
